Source: PubChem
KCNQ2 inh: rat KCNQ2 potassium channel inhibitors, primary screen, cell-based, CHO-K1, FluxOR thallium flux, B-score | Potassium voltage-gated channel subfamily KQT member 2 (Rattus norvegicus), O88943 | 20 min; hits give low values | B-score at 10 µM | 1.1% of 310,000 active | AID 2156, 2009;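 active means fluorescence ratio B-score at most minus 3 library SDs, with starting brightness B-score within 2 library SDs, cut at about -5.5 in these data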
KCNQ2 enhance: potentiators of rat KCNQ2 potassium channel. AID 2239, 2010. CHO-K1 KCNQ2, FluxOR thallium flux fluorescence; hits give high values. B-score at 10 µM. 0.54% of 310,000 active. Potassium voltage-gated channel subfamily KQT member 2 (Rattus norvegicus), O88943;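 active means fluorescence ratio B-score at least 3 SD of library B-scores, with initial fluorescence B-score within 3 of them, cut at about 5.3 in these data; same plate scores as AID 2156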;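 further: B-score of peak minus minimum over baseline fluorescence ratio after K+ and Tl+ stimulus; positive B-score means potentiation of KCNQ2 with more thallium influx and brighter signal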
Kir21 conf inh: mouse Kir2.1 channel blockers, retest, confirmation, cell-based, FluxOR thallium flux, duplicate; 41% of 2,300 active; Tl flux remaining, % of negative control (hits give low values), % at 10 µM; Kir2.1-expressing cells, FluxOR thallium flux fluorescence; hits give low values; shares compounds with KCNQ2 enhance;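 active means Primary-screen hit whose thallium flux fell at least 3 control SD below untreated wells in both duplicates, with normal baseline fluorescence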
HEK293 Tl flux: alters thallium flux in parental HEK293 cells, Kir2.1 counter-screen; FluxOR thallium flux fluorescence; 0% = unstimulated blank wells; 19% of 2,300 active; AID 2105; shares compounds with KCNQ2 enhance; FluxOR signal as % of negative control (100 = no effect), % at 10 µM;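 active means dye signal at least 3 control SD above or below untreated wells in both duplicates, raw fluorescence within 3, either direction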;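 further: percent is based on the flux ratio of peak minus minimum fluorescence over baseline F0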
CHO-K1 ctr: nonspecific thallium flux increase in parental CHO-K1, confirmation, counter-screen for KCNQ2 potentiator project, cell-based, FluxOR thallium flux, duplicate; shares compounds with KCNQ2 enhance; parental CHO-K1 cells, FluxOR thallium flux fluorescence; zero = vehicle mean+3SD, 100% = vehicle-minus-blank window; activity increase over 3SD of controls, % at 10 µM; 43% of 1,200 active;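 active means signal rise of at least 3 SD above the untreated control mean, in both duplicate wells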;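 further: counter screen of KCNQ2 potentiator hits so any rise reflects channel-independent effects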
KCNQ1 pot spec: human KCNQ1 channel potentiation off-target, confirmation, selectivity assay for KCNQ2 potentiator project, cell-based, CHO, FluxOR thallium flux; shares compounds with KCNQ2 enhance; CHO KCNQ1 stable, FluxOR thallium flux fluorescence; beyond 3SD, as % of vehicle-control signal; activation over 3SD threshold, % at 10 µM; 28% of 1,200 active; AID 2283, 2010;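 active means fluorescence ratio rise of at least 3 SD of vehicle wells above their mean, in both replicate wells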
KCNQ2 pot conf: rat KCNQ2 channel potentiators, confirmation, cell-based, CHO, FluxOR thallium flux, duplicate; 68% of 1,200 active; CHO-KCNQ2 cells, FluxOR thallium flux fluorescence; shares compounds with KCNQ2 enhance; potentiation, less the hit threshold, % at 10 µM; AID 2287, 2010;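 active means fluorescence ratio rising 3 SD or more over the vehicle control mean in both replicates, plus primary screen hit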;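 further: peak minus minimum thallium fluorescence divided by baseline after K/Tl stimulus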
Kir2-1 sel: mouse Kir2.1 channel activation off-target, confirmation, selectivity assay for KCNQ2 potentiator project, cell-based, HEK293, FluxOR thallium flux. shares compounds with KCNQ2 enhance. HEK293 Kir2.1, FluxOR thallium flux fluorescence. activity over 3SD threshold, % at 10 µM. 2% of 1,200 active. AID 2345, 2010;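 active means fluorescence ratio rise of at least 3 SD above the vehicle-control mean, seen in both replicates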
KCNQ2 W236L pot: potentiators of retigabine-insensitive KCNQ2 W236L, mechanism study for KCNQ2 potentiator project, cell-based, rat KCNQ2 W236L, CHO, automated patch clamp; current increase over 3SD of negative controls (%), hits give high values, % at 25 µM; shares compounds with KCNQ2 enhance; automated patch clamp current; 10% of 940 active;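 active means current increase at least 3 SD of the untreated controls above them in both duplicate recordings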
Target sequence (O88943 whole entry W236L, looked up): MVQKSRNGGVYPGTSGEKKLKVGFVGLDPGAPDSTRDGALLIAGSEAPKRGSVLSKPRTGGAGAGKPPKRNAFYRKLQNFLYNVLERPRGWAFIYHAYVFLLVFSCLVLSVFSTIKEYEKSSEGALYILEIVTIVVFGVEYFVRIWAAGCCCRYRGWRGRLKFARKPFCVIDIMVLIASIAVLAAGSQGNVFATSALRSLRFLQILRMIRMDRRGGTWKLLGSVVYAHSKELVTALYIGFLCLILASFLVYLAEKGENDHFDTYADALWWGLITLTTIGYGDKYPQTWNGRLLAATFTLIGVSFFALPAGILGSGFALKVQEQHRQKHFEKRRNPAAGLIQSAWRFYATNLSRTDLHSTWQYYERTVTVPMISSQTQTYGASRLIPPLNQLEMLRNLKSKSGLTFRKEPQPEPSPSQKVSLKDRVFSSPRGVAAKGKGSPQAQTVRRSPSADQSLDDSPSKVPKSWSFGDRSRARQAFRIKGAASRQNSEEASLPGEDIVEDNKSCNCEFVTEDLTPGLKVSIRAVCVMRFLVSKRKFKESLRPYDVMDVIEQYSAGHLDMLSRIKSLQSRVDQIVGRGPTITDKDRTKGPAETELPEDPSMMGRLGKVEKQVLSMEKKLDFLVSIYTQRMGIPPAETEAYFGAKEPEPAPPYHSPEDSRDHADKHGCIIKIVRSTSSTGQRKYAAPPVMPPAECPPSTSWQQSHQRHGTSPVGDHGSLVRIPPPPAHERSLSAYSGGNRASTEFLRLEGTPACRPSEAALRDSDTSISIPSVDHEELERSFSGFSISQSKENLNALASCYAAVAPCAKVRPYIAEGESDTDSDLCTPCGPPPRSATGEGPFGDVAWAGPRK
Numbers stand for hits; 0 = inactive; - = no result shown. Shown are actives, neighbours in structure and some others; about 1.6% of the full set was active somewhere.

SMILES	KCNQ2 inh	KCNQ2 enhance	Kir21 conf inh	HEK293 Tl flux	others
O=C(CSc1ccccc1)NCc1ccccc1	0	-	-	-
CCCCNc1cc(C)nc(NCc2ccccc2)n1	0	-	15%	0
CCOC(=O)Cn1c(=N)n(CCOc2ccc(Br)cc2)c2ccccc21	0	-	36%	0
CC(=O)Oc1ccc(-c2cccc(C(=O)NCCCO)c2)cc1	0	0	-	-
CCO[C@@H]1OC(C(=O)N2CCCCCCC2)=C[C@H](c2ccc3c(c2)OCO3)[C@H]1CCCO	0	-	-	-
O=C(CCC(=O)Nc1nnc(C2CCCCC2)s1)NCc1ccc(F)cc1	0	0	-	-
O=C(O)CCC(=O)NNC(=O)c1ccc(Br)cc1	0	-	-	-
C[C@H](NC(=O)[C@@H]1Cc2ccccc2CN1)C(=O)NCC1CCCO1 (some centres undefined)	0	0	-	-
COc1ccc(NC(=O)CN2CCN(CC(=O)Nc3ccc(OC)cc3)CC2)cc1	0	0	-	-
COc1ccc(C(C(=O)NC(C)(C)C)N(C(=O)CCC(=O)Nc2cc(C)on2)c2cccc(F)c2)cc1 (centres undefined)	0	5.56	0	0	CHO-K1 ctr=0;KCNQ1 pot spec=0;KCNQ2 pot conf=0;Kir2-1 sel=0
CN(C)CC1CCCCC1C1(O)c2ccccc2CSc2sccc21 (centres undefined)	0	0	69%	0
O=C(COCC(=O)N/N=C/c1ccc(F)cc1)N/N=C/c1ccc(F)cc1	0	-	-	-
CCCc1nc2sc3c(=O)n(N)cnc3c2c2c1CCCC2	0	0	-	-
COc1cccc2c1CCc1c-2nc2ccccc2c1C(=O)O	0	0	-	-
CC1(C)CC(=O)C(C(O)c2ccccc2)C(C)(C)N1 (centres undefined)	0	0	-	-
COc1ccccc1C(=O)NNC(=O)C(=O)Nc1ccc(C)cc1	0	21.7	0	416.5%	CHO-K1 ctr=0;KCNQ1 pot spec=24.6;KCNQ2 pot conf=46.9;Kir2-1 sel=0;KCNQ2 W236L pot=0
COc1ccc(F)cc1C(=O)C1CCCN(Cc2ccc(Sc3nncn3C)o2)C1 (centres undefined)	0	0	-	-
CCN(CC)C(=O)CC(c1ccccc1)c1ccco1 (centres undefined)	0	-	-	-
CCOC(=O)C1=C(C)NC(SC)=C(C#N)C1CC(C)C (centres undefined)	0	-	74.5%	0
COc1ccc(NS(=O)(=O)c2cc3c(cc2C)N(C(C)=O)CCO3)cc1OC	0	-	-	-
Cc1cccc(NC(=O)CCCc2ccccc2)c1	0	-	-	-
Cc1cc(S(=O)(=O)Nc2cc(C)c(O)c(C)c2)c(C)s1	0	-	71.5%	0
Cc1ccc(NC(=O)CN(C)S(=O)(=O)c2cccc3cccnc23)cc1C	0	-	-	-
Cc1ccccc1NC(=O)COc1coc(CN2CCN(c3ccccc3)CC2)cc1=O	0	0	-	-
O=C(O)CCS(=O)(=O)c1nc(-c2cccs2)cc(C(F)(F)F)n1	0	-	-	-
SMILES	KCNQ2 inh	KCNQ2 enhance	Kir21 conf inh	HEK293 Tl flux	others
COc1ccc(-c2cc(C(F)(F)F)nc(N3CCN(c4ccc(F)cc4)CC3)n2)cc1OC	0	0	-	-
CCC(=O)c1ccc(OCC(=O)OC(C)C(=O)N2CCc3ccccc32)cc1 (centres undefined)	0	-	-	-
CCn1cc(C(=O)NCCCN2CCC(C)CC2)c(=O)c2cc(S(=O)(=O)N3CCOCC3)ccc21	0	-	-	-
CCn1cc(CCC(=O)NCc2ccccc2OC)c2ccccc21	0	0	50%	0
CCOc1ccc2c(c1)C(C)=CC(C)(C)N2S(=O)(=O)c1ccc(F)cc1	0	-	-	-
O=C(Nc1ccc(Oc2cccc3ccccc23)cc1)c1ccco1	0	6.4	0	0	CHO-K1 ctr=0;KCNQ1 pot spec=0;KCNQ2 pot conf=0;Kir2-1 sel=0;KCNQ2 W236L pot=0
CCCN(c1nc(C)cc(OC)n1)S(=O)(=O)c1ccccc1	0	-	50.0%	0
O=C(N/N=C/c1ccncc1)c1cccs1	0	-	-	-
COc1ccc(CCNCc2c(OC)ccc3ccccc23)cc1OC	0	0	-	-
Cc1cccc(NC(=S)NC(=O)c2cc(-c3ccccc3)nc3ccccc23)c1	0	0	-	-
COc1ccccc1NC(=O)C(C)OC(=O)c1nc2nc(C)cc(C)n2n1 (centres undefined)	0	0	-	-
COc1ccc(C(=O)C(c2ccccc2)N2CCOCC2)cc1 (centres undefined)	0	0	-	-
CCCCCCCCC/C(=N\O)c1ccccn1	0	24	0	66%	CHO-K1 ctr=0;KCNQ1 pot spec=0;KCNQ2 pot conf=20;Kir2-1 sel=0;KCNQ2 W236L pot=0
COc1ccccc1C(=O)NNC(=O)C(=O)Nc1ccc(C)c(Cl)c1	0	28	0	312.0%	CHO-K1 ctr=77.8;KCNQ1 pot spec=0;KCNQ2 pot conf=53.5;Kir2-1 sel=0;KCNQ2 W236L pot=0
CCN(CC)CCNc1ncnc2c1[nH]c1ccc(OC)cc12	0	0	-	-
COc1ccc(N(CC(=O)NC2CCCC2)C(=O)CCC(=O)Nc2cc(C)on2)cc1OC	0	0	-	-
CCCCOC(=O)c1ccc(NC(=S)NC(=O)c2c(Cl)cnn2CC)cc1	0	0	-	-
CCc1ccc(C(=O)CSC2=C(C#N)C(c3ccco3)C(C(C)=O)=C(C)N2)cc1 (centres undefined)	0	9.8	0	0	CHO-K1 ctr=113;KCNQ1 pot spec=0;KCNQ2 pot conf=0;Kir2-1 sel=0
Cc1c(Cl)ccc2c(C(=O)NCCN3CCCCC3)cc(-c3ccccn3)nc12	0	-	-	-
CC(C)(C)C(=O)NC(=S)NNC(=O)C(c1ccccc1)c1ccccc1	0	6.6	0	66%	CHO-K1 ctr=0;KCNQ1 pot spec=0;KCNQ2 pot conf=0;Kir2-1 sel=0
COc1ccc(-c2cc(-c3ccc(C)cc3)n[nH]2)c(O)c1	0	7.05	0	0	CHO-K1 ctr=16.2;KCNQ1 pot spec=0;KCNQ2 pot conf=0;Kir2-1 sel=0
CC1CCC(C(C)C)C(OC(=O)CSc2nccc(=O)[nH]2)C1 (centres undefined)	0	-	-	-
